Out of some 98,000 compounds screened, about 150 (0.15%) were called active.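 The calls were made as follows: active = growth inhibition above about 50% at one test dose (limit read from the data); inactive = the rest.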 For the sample, actives were picked, then their nearest neighbours and some compounds at random.
assay: antibacterial activity against E. coli BW25113 – strain BW25113, expanded library, OD600, primary screen (AID 710); settings: OD600 absorbance, at 100 µM, stronger effect = higher value;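 also: growth measured after 20 h incubation at 37 °C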

| Compound | growth inhibition |
| --- | --- |
| O=C(O)CSCC(=O)Nc1cccc(C(F)(F)F)c1 | 3% (inactive) |
| Cc1ccc(NC(=S)NC2CCCC2)cc1 | 10% (inactive) |
| N#C/C(=C(/O)COc1cccc2ccccc12)c1nc2ccccc2[nH]1 | -8% (inactive) |
| Cc1n[nH]c(=S)n1/N=C/c1ccc(Br)o1 | -6% (inactive) |
| O=C(CN(c1ccccc1)S(=O)(=O)c1ccc(Cl)cc1)Nc1ccccc1C(=O)N1CCCC1 | -17% (inactive) |
| S=c1[nH]nc(-c2ccc(Cl)cc2)n1CC1CCCO1 (centres undefined) | 2% (inactive) |
| COc1ccc(/C(N)=N/OC(=O)Oc2ccccc2)cc1 | -14% (inactive) |
| CCOC(=O)c1nn(-c2cccc(C)c2)cc1C(=O)c1ccccc1 | 5% (inactive) |
| COc1ccc(-c2nn(C)c(=O)c3ccccc23)cc1NC(=O)COc1ccccc1 | 2% (inactive) |
| Cc1ccc(OCC(=O)Nn2cnc3ccccc32)cc1 | 5% (inactive) |
| CSC1=N/C(=C\c2ccc3c(c2)OCO3)C(=O)S1 | -11% (inactive) |
| COC(=O)c1c(CCl)noc1C(=O)NC(C)C | 1% (inactive) |
| C=CCOC(=O)C1=C(C)NC(SCC(=O)OCC)=C(C#N)C1c1ccc(C)cc1 (centres undefined) | -10% (inactive) |
| CCCCc1nc(NCCN)c(C#N)c2c1CSC(C)(C)C2 | 33% (inactive) |
| O=C(CCN1C(=O)c2ccccc2C1=O)Nc1cccc(F)c1 | 0% (inactive) |
| OC(COc1ccc2c(c1)CCC2)CN1CCN(c2cccc(Cl)c2)CC1 (centres undefined) | 0% (inactive) |
| CNC(=S)NNC(=O)c1sccc1OCc1ccccc1 | -7% (inactive) |
| Cc1ccc(S(=O)(=O)N(CC(=O)N/N=C/c2ccc(F)cc2)c2cccc3cccnc23)cc1 | -18% (inactive) |
| CCOc1ccc(C(O)Cn2c(=N)n(CCN3CCCCC3)c3ccccc32)cc1 (centres undefined) | -1% (inactive) |
| COC(=O)CNS(=O)(=O)c1ccc(OC)cc1 | 1% (inactive) |
| O=c1c2ccccc2c(-c2ccc(Br)cc2)nn1Cc1ccccc1 | -14% (inactive) |
| CCCOc1ccc(C2NC(=O)NC(c3ccccc3)=C2C(C)=O)cc1OCC (centres undefined) | -2% (inactive) |

| Compound | growth inhibition |
| --- | --- |
| NC(=O)COc1ccc(/C=N/NC(=O)C2CCCN2S(=O)(=O)c2ccc(Cl)cc2)cc1 (centres undefined) | 6% (inactive) |
| Cc1cc(C)c(S(=O)(=O)N2C=CC(C(F)(F)F)=NCC2)c(C)c1 | 7% (inactive) |
| CN(C)c1nc(N)nc(CSc2ccccn2)n1 | -1% (inactive) |
| CC(C)(C)c1ccc(OC2=CS(=O)(=O)c3ccccc32)cc1 | -3% (inactive) |
| Cc1cc(C)c2c(-n3cccc3)c(C(=O)NNS(=O)(=O)c3ccc(F)cc3)sc2n1 | 16% (inactive) |
| Cc1cc(C)cc(OCC(=O)Nc2nc3ccc([N+](=O)[O-])cc3s2)c1 | -14% (inactive) |
| CCCCNC(=O)C1CCCN(S(=O)(=O)c2ccc(S(=O)(=O)NCC(C)C)cc2)C1 (centres undefined) | -1% (inactive) |
| O=C(Nc1nnc(-c2ccc(Cl)cc2)o1)c1ccccc1Br | 57% (active) |
| C=CCn1c(SCC(=O)/C(C#N)=C(\C)N)nc2sc(C)c(C)c2c1=O | -6% (inactive) |
| FC(F)(F)c1ccc2nnc(-c3c(Cl)cccc3Cl)n2c1 | -2% (inactive) |
| C=CCOC(=O)C1=C(C)NC(C)=C(C(=O)OCC=C)C1c1cccs1 | 5% (inactive) |
| CCCNC(=O)c1c(N)n(-c2ccc(S(N)(=O)=O)cc2)c2nc3ccccc3nc12 | -1% (inactive) |
| COc1ccc(C(C#N)Nc2ccccc2C)cc1 (centres undefined) | 5% (inactive) |
| COc1ccc(-c2c(C(C)=O)c(C)nc3sc4c(=O)n(-c5ccc(C)cc5)nnc4c23)cc1 | -14% (inactive) |
| Cc1cc(NC(=O)CS(=O)(=O)c2cn(C)c3ccccc23)no1 | 0% (inactive) |
| COc1cc(CNCc2cccs2)cc(Br)c1OC | 5% (inactive) |
| Cc1ccc(S(=O)(=O)N(C)C2(C)CCS(=O)(=O)C2)cc1 (centres undefined) | 4% (inactive) |
| CCN1CCN(c2ccc([N+](=O)[O-])cc2C(=O)c2ccc(Cl)cc2)CC1 | 8% (inactive) |
| CN(C)C(=O)c1cc(Br)ccc1Cl | 2% (inactive) |
| Cn1ncc(Br)c1C(=O)NCc1cccs1 | 5% (inactive) |
| CCOc1ccccc1C(=O)NCCCn1ccnc1 | 10% (inactive) |
| Cc1ccc(C(c2nnnn2CS(=O)(=O)c2ccc(C)cc2)N2CCC(C)CC2)cc1 (centres undefined) | -1% (inactive) |

| Compound | growth inhibition |
| --- | --- |
| Cc1ccc(-n2nc3ccc(NC(=O)/C=C/c4ccco4)cc3n2)cc1C | -1% (inactive) |
| COc1ccccc1CSc1nc2ccccc2[nH]1 | 8% (inactive) |
| O=C(CSc1nnc(-c2cccs2)n1Cc1ccccc1)N1CCc2ccccc2C1 | -18% (inactive) |
| CCOC(=O)C1=C(CN2CCc3ccccc32)NC(=O)NC1c1ccc(Cl)cc1 (centres undefined) | -2% (inactive) |
| CCC(=O)NC(NCC1CCCO1)C(Cl)(Cl)Cl (centres undefined) | 3% (inactive) |
| CC12c3ccccc3C(c3ccccc31)C1C(=O)N(Cc3cccnc3)C(=O)C12 (centres undefined) | -1% (inactive) |
| Cc1nonc1NC(=O)c1ccccc1Br | -2% (inactive) |
| CCCCn1c(=S)[nH]c2cc(S(=O)(=O)N3CCCCC3)ccc21 | 2% (inactive) |
| CCCCCOC(=O)c1ccc(N2C(=O)C3C4C=CC(C4)C3C2=O)cc1 (centres undefined) | -5% (inactive) |
| Cc1cc([N+](=O)[O-])ccc1NCc1cccc([N+](=O)[O-])c1 | -11% (inactive) |
| CC(Sc1nnc(Cc2ccc([N+](=O)[O-])cc2)o1)C(N)=O (centres undefined) | 2% (inactive) |
| COc1ccccc1NC(=O)COc1ccc(C(=O)OCC(=O)N(C(C)C)C(C)C)cc1OC | -6% (inactive) |
| CNC(=O)c1c(NC(NC(=O)c2ccco2)C(=O)c2ccc(Cl)cc2)sc2c1CCCC2 (centres undefined) | -6% (inactive) |
| CCOCCOCCC(C(=O)O)P(=O)(c1ccccc1)c1ccccc1 (centres undefined) | 7% (inactive) |
| COc1ccc(N2CCN(C(=O)CCc3nc(-c4ccc(C)cc4)no3)CC2)cc1 | -5% (inactive) |
| Cc1ccc(CNC(=O)COc2ccc(S(=O)(=O)NC(C)C)cc2)cc1 | 0% (inactive) |
| FC(F)(F)c1cccc(NC(=S)Nc2cccc(Cl)c2)c1 | 50% (active) |
| COC(=O)c1sc2ncccc2c1OCc1ccc(Cl)cc1Cl | -14% (inactive) |
| CC(C)(C)c1cc2cccnc2n1Cc1ccccc1 | 9% (inactive) |
| CCOc1cccc(SCc2noc(C(=O)NC(C)C)c2C(=O)O)c1 | -4% (inactive) |
| Cc1ccc(Cc2c(C)nc3nc(SCC(=O)NCCN4CCOCC4)nn3c2C)cc1 | -9% (inactive) |
| CSc1ccc(CCNC(=O)C2CCN(c3nnc(-n4cccc4)s3)CC2)cc1 | -3% (inactive) |

| Compound | growth inhibition |
| --- | --- |
| CCN(CC)S(=O)(=O)c1ccc2c3c(cccc13)C(=O)S2 | 1% (inactive) |
| O=C(N/N=C/C=C/c1ccccc1)C1CC1(c1ccccc1)c1ccccc1 (centres undefined) | -15% (inactive) |
| CCOc1ccc(OCC)c(-c2c(=O)n(OCc3ccc(Cl)cc3)c3ccccc3[n+]2[O-])c1 | -15% (inactive) |
| CCC1CCCCN1CCCNC(=O)C1CCC(Cn2c(=O)[nH]c3ccccc3c2=O)CC1 (centres undefined) | 4% (inactive) |
| CCCN(Cc1cc2cccc(C)c2[nH]c1=O)S(C)(=O)=O | 2% (inactive) |
| CN1C2CCC1/C(=C\c1ccccc1Cl)C(=O)/C2=C\c1ccccc1Cl | -3% (inactive) |
| COc1ccccc1NC(=O)c1ccc2nc(N3C(=O)CCC3=O)sc2c1 | 0% (inactive) |
| CCOc1ccc(S(=O)(=O)Nc2nc3cc(OC)ccc3s2)cc1 | -6% (inactive) |
| c1ccc(COc2ccccc2CNCc2cccnc2)cc1 | 3% (inactive) |
| CC1(C)C2CCC1(C)C(OC(=O)CCn1ccnc1)C2 (centres undefined) | 6% (inactive) |
| Cc1cccc(NC(=O)C(C)N2C(=O)C3C4CC(C(Br)C4Br)C3C2=O)c1 (centres undefined) | 7% (inactive) |
| CCOc1ccc(N=C2NC(=O)S/C2=C\c2ccc(O)cc2)cc1 | -8% (inactive) |
| S=c1nccc(-c2cc(Cl)sc2Cl)[nH]1 | 3% (inactive) |
| O=C(NC1(C(F)(F)F)NC(=O)N(Cc2cccnc2)C1=O)c1ccccc1Cl (centres undefined) | -1% (inactive) |
| COc1ccc(Nc2nc(-c3ccccc3)cs2)cc1 | -6% (inactive) |
| Cn1sc(NC(=O)c2ccccc2)nc1=O | -5% (inactive) |
| O=C(NCC1CCCO1)/C(=C\c1ccco1)NC(=O)c1ccccc1 (centres undefined) | -5% (inactive) |
| CC(=O)c1c(C)n([O-])c2ccccc2[n+]1=O | 100% (active) |
| Clc1ccc(-c2nnc(-c3ccccc3)nc2N2CCSCC2)cc1 | -24% (inactive) |
| COc1ccc(NC(=O)CSc2nc(N)c(-c3ccccc3)c(=O)[nH]2)cc1 | -12% (inactive) |
| Cc1nnc(SCC(=O)NC2CCCC2)s1 | -2% (inactive) |
| CCOc1ccc(NC(=O)c2ccccc2NS(C)(=O)=O)cc1 | -4% (inactive) |

| Compound | growth inhibition |
| --- | --- |
| O=C(NC1CCN(C(=S)NCc2ccco2)CC1)c1ccc(F)cc1 | -4% (inactive) |
| COc1ccc([N+](=O)[O-])cc1C1NN=C(c2cccc3ccccc23)S1 (centres undefined) | 3% (inactive) |
| CN=C1S/C(=C\c2ccc(Sc3ccc(Cl)cc3)o2)C(=O)N1C | -20% (inactive) |
| O=c1[nH]n(-c2cccc(Cl)c2)c2ncccc12 | -6% (inactive) |
| Cc1cccc(NC(=O)CSc2nc3c(c(=O)[nH]2)CCCC3)c1C | 3% (inactive) |
| Cc1cc(-c2ccccc2)nc(N2CCC(C(=O)NC34CC5CC(CC(C5)C3)C4)CC2)n1 | -9% (inactive) |
| O=C(CNC(=O)c1ccccc1)NCC(=O)OCc1ccc(Cl)cc1 | 1% (inactive) |
| O=C(Cc1ccccc1)N/N=C/c1ccc(Cl)cc1Cl | 1% (inactive) |
| CCn1c(/C=C/c2ccc([N+](=O)[O-])o2)nc2ccccc2c1=O | 6% (inactive) |
| C=CCN(C(=O)Cn1ncc2c1-c1cc(C)ccc1OC2)c1ccccc1 | 5% (inactive) |
| O=C(Nc1ccc2nc3n(c(=O)c2c1)CCCCC3)c1ccccc1Cl | -6% (inactive) |
| COC(=O)CNC(c1ccccc1Cl)c1cc(Br)ccc1NC(=O)CCN1CCOCC1 (centres undefined) | -3% (inactive) |
| COc1cccc(NC(=O)c2nn(C34CC5CC(CC(C5)C3)C4)cc2[N+](=O)[O-])c1 | -6% (inactive) |
| COc1ccc(C(C#N)Nc2ccc(C)cc2)cc1 (centres undefined) | 3% (inactive) |
| N=c1c2c(-c3ccccc3)c(-c3ccccc3)n(Cc3ccccc3)c2ncn1CCCO | 13% (inactive) |
| CSc1ccccc1C(=O)Nc1cccc(C(C)=O)c1 | -4% (inactive) |
| CC(=O)Nc1ccc(N2C(=O)CCC2=O)cc1C | 0% (inactive) |
| CCOC(=O)C(=CNc1cccc(C)n1)C(=O)OCC | -6% (inactive) |
| OCCNc1nc2ccccc2[nH]1 | 2% (inactive) |
| COc1cccc(N(CC(=O)NCCSc2ccccn2)S(C)(=O)=O)c1 | -2% (inactive) |
| Cc1ccc2nc(SCc3nnc(-c4ccccc4[N+](=O)[O-])o3)c(C#N)cc2c1 | -15% (inactive) |
